For assay [1], the system named is Vero E6 infected with SARS-CoV-2. The assay can be described thus: morphology score (similarity to uninfected cells); higher = more like uninfected cells. Particulars: 24 h.
The test system is the same in assay [2]. Briefly: SARS-CoV-2 infection rate relative to infected DMSO; higher = more infection, active = 60 or less. Particulars: 24 h.

Drawing on the supplement of paper PMC13380429, this text covers morphology score and SARS-CoV-2 infection rate for 26 molecules.

As for `NCCC(Oc1ccc(C(F)(F)F)cc1)c1ccccc1` (configuration not stated) [norfluoxetine] (10 µM), in assay [1], the morphology score is 0.568. Besides, in assay [2], the SARS-CoV-2 infection rate is 59% (active).

Take `NC1(c2ccc(-c3nc4ccn5c(=O)[nH]nc5c4cc3-c3ccccc3)cc2)CCC1` (0.833333 µM): in assay [1], the morphology score worked out at 0.255. In addition, the SARS-CoV-2 infection rate in assay [2] is 106% (inactive).

In turn, `COCCOc1ccc2c(c1)ncn2-c1ccc2cccc(N3CCC(N)CC3)c2n1` (0.833333 µM) returned a morphology score in assay [1] of -0.0191. Also, the SARS-CoV-2 infection rate in assay [2] is 106% (inactive).

For the molecule `[I-].[K+]` [potassium-iodide] (10 µM), in assay [1], the morphology score was -0.0371. For the same molecule, the SARS-CoV-2 infection rate in assay [2] is 114% (inactive).

`Nc1cc(Cl)c(N=C2NCCN2)c(Cl)c1` [apraclonidine] (10 µM) gave a morphology score in assay [1] of -0.0224. The SARS-CoV-2 infection rate in assay [2] was 110% (inactive).

In turn, `O=C(NOCC(O)CO)c1cc(Br)c(F)c(F)c1Nc1ccc(I)cc1F` (configuration not stated) (0.833333 µM) returned a morphology score in assay [1] of -0.0489. For the same molecule, the SARS-CoV-2 infection rate in assay [2] was 112% (inactive).

Molecule `CC(C)(C)NC[C@H](O)COc1nsnc1N1CCOCC1` [timolol] (10 µM) displayed a morphology score in assay [1] of -0.002. In addition, the SARS-CoV-2 infection rate in assay [2] is 98.5% (inactive).

In assay [1], `CSCC[C@H](NC(=O)[C@H](CC(C)C)NC(=O)CNC(=O)[C@H](Cc1ccccc1)NC(=O)[C@H](Cc1ccccc1)NC(=O)[C@H](CCC(N)=O)NC(=O)[C@H](CCC(N)=O)NC(=O)[C@@H]1CCCN1C(=O)[C@H](CCCCN)NC(=O)[C@@H]1CCCN1C(=O)[C@@H](N)CCCN=C(N)N)C(N)=O` [substance-P] (10 µM) displayed a morphology score of -0.0435. For the same molecule, the SARS-CoV-2 infection rate in assay [2] is 114% (inactive).

Turning to `Nc1nc(OCc2ccccc2)c2nc[nH]c2n1` [O6-benzylguanine] (10 µM), the morphology score in assay [1] came to 0.112. Further, the SARS-CoV-2 infection rate in assay [2] was 108% (inactive).

In assay [1], `O=C(O)C1=CCCN(CCOC(c2ccc(C(F)(F)F)cc2)c2ccc(C(F)(F)F)cc2)C1` (10 µM) had a morphology score of 0.0171. The SARS-CoV-2 infection rate in assay [2] is 103% (inactive).

Consider `O=C(NC(=O)c1c(F)cccc1F)Nc1cc(Cl)c(OC(F)(F)C(F)C(F)(F)F)cc1Cl` (configuration not stated) [lufenuron] (10 µM), for which, in assay [1], the morphology score was -0.0435. Further, the SARS-CoV-2 infection rate in assay [2] was 111% (inactive).

`CN1CCN(C(=O)c2cc3cc(Cl)ccc3[nH]2)CC1` (10 µM): the morphology score in assay [1] is -0.00911. In addition, the SARS-CoV-2 infection rate in assay [2] was 111% (inactive).

Take `CO[C@H]1/C=C/O[C@@]2(C)Oc3c(C)c(O)c4c(O)c(c(/C=N/N5CCN(C)CC5)c(O)c4c3C2=O)NC(=O)/C(C)=C\C=C\[C@H](C)[C@H](O)[C@@H](C)[C@@H](O)[C@@H](C)[C@H](OC(C)=O)[C@@H]1C` [rifampin] (0.833333 µM): in assay [1], the morphology score was -0.0289. Besides, in assay [2], the SARS-CoV-2 infection rate was 112% (inactive).

`COc1ccc(S(=O)(=O)Nc2c(C)cc(C)cc2C)cc1` (10 µM) returned a morphology score in assay [1] of 0.217. In assay [2], the SARS-CoV-2 infection rate is 80.5% (inactive).

As to `N#CC(C#N)=Cc1ccc(O)c(O)c1` [tyrphostin-AG-18] (10 µM), the morphology score in assay [1] was determined as 0.204. Also, the SARS-CoV-2 infection rate in assay [2] is 100% (inactive).

As to `O=c1[nH]c(=O)c2ccccc2o1` [carsalam] (10 µM), the morphology score in assay [1] was found to be 0.265. In addition, in assay [2], the SARS-CoV-2 infection rate is 85% (inactive).

Turning to `c1ccc(NCc2ccc(CNc3ccccn3)cc2)nc1` (10 µM), the morphology score in assay [1] was -0.0443. Moreover, the SARS-CoV-2 infection rate in assay [2] was 102% (inactive).

As for `CNC(=O)c1c(I)c(C(=O)NCC(=O)Nc2c(I)c(C(=O)O)c(I)c(C(=O)NCCO)c2I)c(I)c(N(C)C(C)=O)c1I` [ioxaglic-acid] (10 µM), in assay [1], the morphology score was found to be 0.0564. Moreover, in assay [2], the SARS-CoV-2 infection rate is 104% (inactive).

The molecule `CC1(C)O[C@@H]2C[C@H]3[C@@H]4C[C@H](F)C5=CC(=O)C=C[C@]5(C)[C@H]4[C@@H](O)C[C@]3(C)[C@]2(C(=O)CO)O1` [flunisolide] (10 µM) yielded a morphology score in assay [1] of 0.103. Also, in assay [2], the SARS-CoV-2 infection rate is 109% (inactive).

`OCc1ccc(CO)o1` [2,5-furandimethanol] (10 µM) returned a morphology score in assay [1] of 0.0908. In assay [2], the SARS-CoV-2 infection rate is 112% (inactive).

As to `Nc1ccccc1NC(=O)c1ccc(CNc2nccc(-c3cccnc3)n2)cc1` [mocetinostat] (0.833333 µM), the morphology score in assay [1] is -0.00842. Moreover, the SARS-CoV-2 infection rate in assay [2] is 104% (inactive).

Regarding `CN(C)C(=O)Oc1ccc[n+](C)c1` [mestinon] (10 µM), the morphology score in assay [1] came to 0.0902. Moreover, the SARS-CoV-2 infection rate in assay [2] was 121% (inactive).

In turn, `CC(=O)Nc1c(I)c(C(=O)O)c(I)c(N(C)C(C)=O)c1I` [metrizoic-acid] (10 µM) returned a morphology score in assay [1] of 0.0802. Besides, the SARS-CoV-2 infection rate in assay [2] was 108% (inactive).

In assay [1], `COc1cc(OC)cc(C(=O)NNC(=O)Nc2cccc3ccccc23)c1` (10 µM) had a morphology score of 0.0721. Also, the SARS-CoV-2 infection rate in assay [2] was 105% (inactive).

In turn, `CC(=O)N[C@H]1[C@H]([C@H](O)[C@H](O)CO)OC(O)(C(=O)O)C[C@@H]1O` (mixture of isomers) [aceneuramic-acid] (10 µM) gave a morphology score in assay [1] of 0.0132. Also, the SARS-CoV-2 infection rate in assay [2] is 104% (inactive).

On to `O=C(NC1CCNCC1)[C@@H]1CC[C@@H]2CN1C(=O)N2OS(=O)(=O)O` [relebactam] (10 µM), for which the morphology score in assay [1] was 0.0111. In assay [2], the SARS-CoV-2 infection rate was 110% (inactive).
